From PubChem BioAssay AID1159580 (chemical genetic matrix, 2015)
About 2,000 (36%) of roughly 5,500 compounds were called active. Roughly 18% stayed inconclusive and do not appear here. No stated cut-off is given here; in the data, active means normalized growth mostly below about 0.91 (no sharp cut-off); inconclusive means no clear call, values can overlap the other calls; inactive means mostly above about 0.92. This is one part of the list.

Experiment: chemical genetic growth profiling, strain panel (AID 1159580);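 further: tested at 20 µM; growth read once vehicle control cultures reached saturation at 30 °C; 1 = growth at the plate median or of vehicle wells; lower values mean less growth of the strain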
Conditions: growth OD

Measured: normalized growth

Nc1ccc(S(=O)(=O)NC(=O)c2ccccc2)cc1
inactive: S. cerevisiae deletion strains, locus YJR066W, strain TOR1, hits give low values 0.932 | S. cerevisiae deletion strains, locus YJR075W, strain HOC1, hits give low values 1.02 | S. cerevisiae deletion strains, locus YKL009W, strain mrt4, hits give low values 1.02 | S. cerevisiae deletion strains, locus YKL068W, hits give low values 1.01 | S. cerevisiae deletion strains, locus YKL085W, strain MDH1 (second series), hits give low values 1 | S. cerevisiae deletion strains, locus YKL085W, strain MDH1, hits give low values 1 | S. cerevisiae deletion strains, locus YKL160W, strain elf1, hits give low values 1.01 | S. cerevisiae deletion strains, locus YKL190W, strain CNB1, hits give low values 1.01 | S. cerevisiae deletion strains, locus YKR001C, strain vps1, hits give low values 1.03 | S. cerevisiae deletion strains, locus YKR026C, strain gcn3, hits give low values 0.969 | S. cerevisiae deletion strains, locus YKR091W, strain srl3, hits give low values 0.978 | S. cerevisiae deletion strains, locus YLL001W, strain dnm1, hits give low values 0.995 | S. cerevisiae deletion strains, locus YLL026W, hits give low values 1 | S. cerevisiae deletion strains, locus YLL041C, strain sdh2, hits give low values 0.992 | S. cerevisiae deletion strains, locus YLR027C, strain aat2, hits give low values 0.996 | S. cerevisiae deletion strains, locus YLR039C, strain RIC1, hits give low values 0.834 | S. cerevisiae deletion strains, locus YLR058C, strain SHM2, hits give low values 1.01 | S. cerevisiae deletion strains, locus YLR102C, strain apc9, hits give low values 1.01 | S. cerevisiae deletion strains, locus YLR113W, strain HOG1, hits give low values 0.968 | S. cerevisiae deletion strains, locus YLR221C, strain rsa3, hits give low values 0.976 | S. cerevisiae deletion strains, locus YLR258W, strain gsy2, hits give low values 0.987 | S. cerevisiae deletion strains, locus YLR262C, strain YPT6 (second series), hits give low values 0.979 | S. cerevisiae deletion strains, locus YLR262C, strain YPT6, hits give low values 1.01 | S. cerevisiae deletion strains, locus YLR268W, strain sec22, hits give low values 1.04 | S. cerevisiae deletion strains, locus YLR320W, strain mms22, hits give low values 0.985 | S. cerevisiae deletion strains, locus YLR330W, strain CHS5, hits give low values 1.01 | S. cerevisiae deletion strains, locus YLR342W, strain FKS1 (second series), hits give low values 1.02 | S. cerevisiae deletion strains, locus YLR342W, strain FKS1, hits give low values 0.998 | S. cerevisiae deletion strains, locus YLR357W, strain rsc2, hits give low values 0.977 | S. cerevisiae deletion strains, locus YLR370C, strain arc18, hits give low values 0.991 | S. cerevisiae deletion strains, locus YLR371W, strain rom2, hits give low values 1.02 | S. cerevisiae deletion strains, locus YLR384C, strain iki3, hits give low values 0.998 | S. cerevisiae deletion strains, locus YLR418C, strain cdc73, hits give low values 1.02 | S. cerevisiae deletion strains, locus YML016C, strain PPZ1, hits give low values 1.04 | S. cerevisiae deletion strains, locus YML032C, strain rad52, hits give low values 1.03 | S. cerevisiae deletion strains, locus YML120C, strain ndi1, hits give low values 0.972 | S. cerevisiae deletion strains, locus YML124C, strain tub3, hits give low values 1.01 | S. cerevisiae deletion strains, locus YMR058W, strain fet3, hits give low values 0.981 | S. cerevisiae deletion strains, locus YMR078C, strain ctf18, hits give low values 1.01 | S. cerevisiae deletion strains, locus YMR125W, strain sto1, hits give low values 0.977 | S. cerevisiae deletion strains, locus YMR129W, hits give low values 0.989 | S. cerevisiae deletion strains, locus YMR205C, strain PFK2, hits give low values 1 | S. cerevisiae deletion strains, locus YMR223W, strain ubp8, hits give low values 1.01 | S. cerevisiae deletion strains, locus YMR231W, strain pep5, hits give low values 0.981 | S. cerevisiae deletion strains, locus YMR263W, strain SAP30, hits give low values 1.01 | S. cerevisiae deletion strains, locus YMR307W, strain GAS1, hits give low values 0.878 | S. cerevisiae deletion strains, locus YNL067W, strain RPL9B, hits give low values 1.01 | S. cerevisiae deletion strains, locus YNL071W, strain lat1, hits give low values 0.977 | S. cerevisiae deletion strains, locus YNL183C, strain NPR1, hits give low values 0.95 | S. cerevisiae deletion strains, locus YNL209W, strain ssb2, hits give low values 0.971 | S. cerevisiae deletion strains, locus YNL233W, strain BNI4, hits give low values 1.01 | S. cerevisiae deletion strains, locus YNL248C, strain rpa49, hits give low values 1 | S. cerevisiae deletion strains, locus YNL250W, strain rad50, hits give low values 1 | S. cerevisiae deletion strains, locus YNL271C, strain bni1, hits give low values 1.01 | S. cerevisiae deletion strains, locus YNL298W, strain CLA4, hits give low values 1.02 | S. cerevisiae deletion strains, locus YNL307C, strain MCK1, hits give low values 1.03 | S. cerevisiae deletion strains, locus YNL322C, strain KRE1 (second series), hits give low values 0.964 | S. cerevisiae deletion strains, locus YNR049C, strain mso1, hits give low values 0.981 | S. cerevisiae deletion strains, locus YNR052C, strain pop2, hits give low values 1.01 | S. cerevisiae deletion strains, locus YOL006C, strain TOP1, hits give low values 1 | S. cerevisiae deletion strains, locus YOL012C, strain htz1 1.35 | S. cerevisiae deletion strains, locus YOL147C, strain pex11, hits give low values 1.02 | S. cerevisiae deletion strains, locus YOR001W, strain rrp6, hits give low values 0.954 | S. cerevisiae deletion strains, locus YOR061W, strain CKA2, hits give low values 1 | S. cerevisiae deletion strains, locus YOR069W, strain VPS5, hits give low values 1.01 | S. cerevisiae deletion strains, locus YOR070C, strain gyp1, hits give low values 0.996 | S. cerevisiae deletion strains, locus YOR080W, strain dia2, hits give low values 0.981 | S. cerevisiae deletion strains, locus YOR083W, strain WHI5, hits give low values 0.966 | S. cerevisiae deletion strains, locus YOR106W, strain vam3, hits give low values 0.999 | S. cerevisiae deletion strains, locus YOR136W, strain idh2, hits give low values 1.01 | S. cerevisiae deletion strains, locus YOR144C, strain elg1, hits give low values 1.01 | S. cerevisiae deletion strains, locus YOR184W, strain ser1, hits give low values 1.03 | S. cerevisiae deletion strains, locus YOR231W, strain MKK1, hits give low values 0.996 | S. cerevisiae deletion strains, locus YOR265W, strain rbl2, hits give low values 0.997 | S. cerevisiae deletion strains, locus YOR270C, strain vph1, hits give low values 0.96 | S. cerevisiae deletion strains, locus YOR290C, strain snf2, hits give low values 0.993 | S. cerevisiae deletion strains, locus YOR316C, strain cot1, hits give low values 1 | S. cerevisiae deletion strains, locus YPL051W, strain arl3, hits give low values 1.01 | S. cerevisiae deletion strains, locus YPL078C, strain atp4, hits give low values 1.04 | S. cerevisiae deletion strains, locus YPL106C, strain sse1, hits give low values 0.976 | S. cerevisiae deletion strains, locus YPL240C, strain hsp82, hits give low values 0.983 | S. cerevisiae deletion strains, locus YPL256C, strain CLN2, hits give low values 0.984 | S. cerevisiae deletion strains, locus YPR119W, strain clb2, hits give low values 1.02 | S. cerevisiae deletion strains, locus YPR141C, strain kar3, hits give low values 1.02 | S. cerevisiae deletion strains, locus YPR163C, strain tif3, hits give low values 1.02 | S. cerevisiae deletion strains, locus YPR167C, strain met16, hits give low values 1.01 | S. cerevisiae deletion strains, strain wtn01, hits give low values 1.01 | S. cerevisiae strains, strain wild type, hits give low values 1.01
